Hits are enriched below; roughly 19% of the tested compounds scored in any of these assays.
TDP1 cell CPT: DT40-hTDP1 cell growth loss with CPT; chicken DT40 Tdp1-/-;hTDP1 cells + 20 nM CPT, ATP luminescence, 48 h; Potency, µM (series often up to 46.2 µM), inactives show top-dose activity change, negative = growth inhibition, hits mostly inhibitors; 420,000 tested, 12% active; AID 686979; also: potency is read from the fitted curve at half-maximal effect; % is scaled to controls: 0 for no effect and ±100 for the full control effect; nearly all actives have a fitted effect of over 55% in size
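Chicken DT40 Tdp1-/- cells complemented with human TDP1, 400 cells/well, exposed to compounds plus 20 nM camptothecin for at least 48 h at 37 C; viability read as ATP content by CellTiter-Glo luminescence.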
IL-1B inflam inh: blocks inflammasome-driven IL-1 beta release; THP-1 LPS/ATP IL-1B secretion, AlphaLISA, 16 h; stronger effect = lower value; 360,000 tested, 4.7% active; activity change, % at 57.5 µM; AID 743279; in the data active = activity change below about -50%; inconclusive = mostly about -30% to -49%; also: % is scaled to controls: 0 for no effect and ±100 for the full control effect
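Secreted IL-1B measured by AlphaLISA bead assay after 16 h compound exposure of THP-1 cells; compounds (final up to 57.5 uM) added 1 h before LPS (250 ng/mL) and ATP (1.25 mM) stimulation; lower signal means less secretion.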
TDP1 inh: blocks human tyrosyl-DNA phosphodiesterase 1. Q9NUW8. recombinant TDP1, AlphaScreen DNA substrate cleavage. Potency, µM (doses to about 130 µM), for inactives: at the highest dose activity change, negative = inhibition, usual class: inhibitors. 350,000 tested, 0.28% active; also: potency is read from the fitted curve at half-maximal effect; % is scaled to controls: 0 for no effect and ±100 for the full control effect; nearly all actives have a fitted effect of over 40% in size
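Compounds were preincubated with Tdp1 (1 nM final) for 15 min at room temperature before substrate (15 nM final) started a 5 min reaction; beads (10 ug/ml final) were then added for 10 min before AlphaScreen detection.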
DT40 TDP1 no CPT: qHTS for Inhibitors of human tyrosyl-DNA phosphodiesterase 1 (TDP1): qHTS in cells in absence of CPT. DT40 Tdp1-/- hTDP1 cells, no CPT, ATP luminescence, 48 h. Potency, µM (series often up to 46.2 µM), for the others: at the top dose activity change, negative = growth inhibition, actives largely listed as inhibitors. 420,000 tested, 15% active. AID 686978, 2013; also: potency is read from the fitted curve at half-maximal effect; % is scaled to controls: 0 for no effect and ±100 for the full control effect; nearly all actives have a fitted effect of over 55% in size
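No-CPT arm: Tdp1-/-;hTDP1 DT40 cells (400/well) plus compounds, incubated ≥48 hr at 37 °C. Readout CellTiter-Glo luminescence.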
TGFb inhibitor: blocks TGF-b signaling | HepG2 CAGA-GFP TGF-b/SMAD3 reporter, GFP fluorescence, 18 h; TGF-beta stimulated, 500 pg/mL final | Potency, µM (top dose mostly 46.1 µM), for the others: at the top dose activity, negative = inhibition, usual class: inhibitors | 410,000 tested, 1.2% active; also: potency is read from the fitted curve at half-maximal effect; % is scaled to controls: 0 for no effect and ±100 for the full control effect; nearly all actives have a fitted effect of over 65% in size
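Inhibition was scored as loss of TGF-beta-induced (500 pg/mL final, 18 hours, 37 degrees C) GFP in HEPG2 cells carrying a CAGA-GFP reporter, in DMEM with 1% FBS. Well GFP was summed per cell; Activity was normalised to unstimulated and stimulated DMSO wells, then concentration-response fitting.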
HepG2 tox: HepG2 cytotoxicity, counter-screen for TGF-b inhibitors; HepG2 CAGA-GFP viability, ATP luminescence, 18 h; Potency, µM (top dose mostly 46.1 µM), without a hit: top-dose activity change, negative = cytotoxicity, hits mostly cytotoxic; 410,000 tested, 0.76% active; AID 588856; also: potency is read from the fitted curve at half-maximal effect
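HepG2 CAGA-GFP cells (1000/well, DMEM with 1% FBS) received compound, then TGF-beta at 500 pg/mL final, and were incubated 18 hours at 37 degrees C. Viability was read by CellTiter-Glo luminescence. Media-only wells were set as complete cell-killing and DMSO as no toxicity.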
The depositor's hits bear a star; ? = inconclusive; nt = not tested or not shown. Unless noted, calls follow the shape of the dose curve; as a rule, active = well fitted curve in the direction sought with a large enough effect; inconclusive = small, poorly fitted or top-dose-only effect, or another doubt; inactive = no such curve, though single readings can be large; an effect the other way counts as inactive or inconclusive.

SMILES	TDP1 cell CPT	IL-1B inflam inh	TDP1 inh	DT40 TDP1 no CPT	TGFb inhibitor	HepG2 tox
COc1ccc(CCN2C(=O)CN(C3CCC(C)CC3)C(=O)C2c2ccc(OC(C)C)c(OC)c2)cc1OC (stereo not drawn)	16µM*	nt	7%	?	0%	-24%
COc1ccc(NC(=O)c2c(NCc3cccs3)sc3c2CCCC3)c(OC)c1	16µM*	nt	14%	16µM*	?	-48%
CCc1cc2c(COC(=O)c3cc(S(=O)(=O)N4CCOCC4)ccc3F)cc(=O)oc2cc1O	18µM*	-77*	1%	?	1%	-1%
CCC(C)NC(=O)Cn1c(=O)n(CC2CCC(C(=O)NC)CC2)c(=O)c2sccc21 (stereo not drawn)	0%	nt	7%	-10%	16%	1%
O=C(CSc1nc2ccc([N+](=O)[O-])cc2[nH]1)NC1CCCCCC1	-15%	-84*	3%	?	?	-18%
O=c1c2oc3ccccc3c2n(Cc2cccc(F)c2)c(=O)n1Cc1ccco1	?	nt	0%	?	7%	5%
C/C(=N/NC(=O)CNC(=O)CCc1ccccc1)c1ccc(Cl)c(Cl)c1	-28%	-6	0%	?	-14%	3%
CC1(C)CC23C(=O)CCC(O)C2(C)CCC13 (stereo not drawn)	-6%	nt	4%	-6%	nt	nt
CCOc1ccc(N=Cc2c(C)[nH]n(-c3nc4ccccc4[nH]3)c2=O)cc1	10µM*	18	50µM*	9.2µM*	-22%	2.5µM*
CCN(CC)S(=O)(=O)c1ccc2c(c1)N(CC(=O)Nc1cccc(C)c1C)C(=O)C1CCCN21 (stereo not drawn)	-18%	nt	5%	?	?	-6%
CCOC(=O)CSCC(=O)N1N=C(c2cccs2)CC1c1ccc(F)cc1 (stereo not drawn)	15µM*	0	5%	?	-3%	7%
CN(C)c1ccc(NS(=O)(=O)c2cccc(Cl)c2)cc1	-16%	-9	10%	10µM*	-1%	-40%
CCOC(=O)C1=C(COC(=O)c2sccc2C)NC(=O)NC1C (stereo not drawn)	9%	-15	0%	-8%	3%	-8%
Cc1cc(Br)ccc1OCCCCNCCO	23µM*	-30	-3%	21µM*	0%	-69%
O=C(CSc1nnc(COc2ccccc2)o1)c1ccccc1	-15%	0	-1%	-16%	5%	-6%
O=C(Nc1cccc(Cl)c1)NC1CC2CCC(C1)N2Cc1cccs1 (stereo not drawn)	21µM*	-16	8%	26µM*	0%	4%
CN1CCN(C(=O)c2cn(-c3ccccc3)nc2-c2cccs2)CC1	3%	-9	-3%	-20%	3%	-4%
COc1ccccc1N1CCN(S(=O)(=O)CCNC(=O)Cc2ccc(F)cc2)CC1	21µM*	-4	nt	?	-23%	2%
Cc1ccc(C(=O)NCC(=O)NCc2ccc(Cl)cc2)s1	-3%	26	-3%	-16%	3%	-6%
CCc1ccc(N=C2NC(=O)/C(=C/c3cc(OC)c(OC)c(OC)c3)S2)cc1	?	-3	nt	?	?	-93%
O=C(CSc1nnc(-c2cc3ccccc3cc2O)n1Cc1ccco1)N1CCc2ccccc2C1	?	-71*	1%	?	?	-35%

Source: PubChem BioAssay
